Measured values taken from PubChem BioAssay.
Unmarked numbers belong to inactive results. Calls of active or inactive are those of the source.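 The calls were made as follows, unless noted: active = at least 20% inhibition of 6-phosphogluconate dehydrogenase activity; inactive = the rest.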

Columns and labels:
[1] = biological target: 6-phosphogluconate dehydrogenase, decarboxylating (Homo sapiens) (UniProt P52209); test: 6PGD enzyme inhibitors, primary screen, biochemical, human, recombinant enzyme, NADPH absorbance (AID 1159550); details: recombinant 6PGD, NADPH absorbance 341 nm; at 10 µM; stronger effect = higher value
[2] = biological target: Mitogen-activated protein kinase 7 (Homo sapiens) (UniProt Q13164); test: ERK5 transactivation activators in reporter cells, primary screen, cell-based, HTS (AID 1508626;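 active = luciferase signal above three times the same-plate solvent-only control wells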;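 also: luciferase driven by Gal4-ERK5 fusion binding five Gal4 sites before minimal TATA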); details: HeLa Gal4-ERK5 transactivation, 18 h, at 5 µM, stronger effect = higher value
Mitogen-activated protein kinase 7 (Homo sapiens), sequence (Q13164 whole entry, looked up, the tested form may be a part): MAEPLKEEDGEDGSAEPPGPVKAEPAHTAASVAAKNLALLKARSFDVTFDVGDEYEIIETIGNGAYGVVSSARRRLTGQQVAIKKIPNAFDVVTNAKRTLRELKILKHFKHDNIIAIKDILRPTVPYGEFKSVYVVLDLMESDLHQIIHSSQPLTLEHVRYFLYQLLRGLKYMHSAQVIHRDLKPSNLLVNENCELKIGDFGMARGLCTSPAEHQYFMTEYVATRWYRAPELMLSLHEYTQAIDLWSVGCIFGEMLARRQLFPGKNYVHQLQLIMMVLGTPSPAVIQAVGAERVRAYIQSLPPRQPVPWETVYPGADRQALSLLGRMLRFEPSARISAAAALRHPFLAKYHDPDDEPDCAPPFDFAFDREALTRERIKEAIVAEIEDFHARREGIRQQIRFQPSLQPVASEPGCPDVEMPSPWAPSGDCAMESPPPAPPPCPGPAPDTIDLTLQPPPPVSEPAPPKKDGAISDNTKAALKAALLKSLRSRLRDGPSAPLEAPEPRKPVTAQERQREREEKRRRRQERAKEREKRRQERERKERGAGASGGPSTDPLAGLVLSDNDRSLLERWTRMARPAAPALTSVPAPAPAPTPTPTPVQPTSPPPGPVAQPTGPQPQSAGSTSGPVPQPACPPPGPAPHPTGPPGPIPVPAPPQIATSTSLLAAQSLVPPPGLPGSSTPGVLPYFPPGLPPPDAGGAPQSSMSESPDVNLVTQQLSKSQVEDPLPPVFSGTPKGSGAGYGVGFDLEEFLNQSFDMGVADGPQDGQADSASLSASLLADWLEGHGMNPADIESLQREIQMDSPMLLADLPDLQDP

6-phosphogluconate dehydrogenase, decarboxylating (Homo sapiens), sequence (P52209 whole entry, looked up, the tested form may be a part): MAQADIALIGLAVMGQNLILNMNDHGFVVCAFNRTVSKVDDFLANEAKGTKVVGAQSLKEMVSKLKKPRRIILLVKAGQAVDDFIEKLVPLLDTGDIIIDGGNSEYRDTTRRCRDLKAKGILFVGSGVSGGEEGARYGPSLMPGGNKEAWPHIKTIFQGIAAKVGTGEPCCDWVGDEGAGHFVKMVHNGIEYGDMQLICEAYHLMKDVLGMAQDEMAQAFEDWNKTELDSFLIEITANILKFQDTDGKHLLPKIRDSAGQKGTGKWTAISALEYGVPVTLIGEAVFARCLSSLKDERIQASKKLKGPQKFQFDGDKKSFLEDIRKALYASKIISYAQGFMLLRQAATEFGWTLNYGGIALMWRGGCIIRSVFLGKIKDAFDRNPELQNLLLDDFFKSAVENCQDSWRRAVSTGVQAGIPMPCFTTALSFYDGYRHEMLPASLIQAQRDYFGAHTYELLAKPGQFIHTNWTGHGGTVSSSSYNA

Molecule COc1ccc2c(c1)OC/C(=C/c1ccc(OC)c(OC)c1)C2=O has an inhibition [1] of -0.769% and a luciferase signal [2] of 36 AU.

Work on COc1cc(O)c2c(=O)c(O)c(-c3ccc(O)c(O)c3)oc2c1 yielded an inhibition [1] of 4.95% and a luciferase signal [2] of 144 AU.

COC(=O)C[C@H]1C2(C)CC34OC5(C)O[C@@]6([C@H](OC)C(OC(=O)C(C)C)[C@]7(C)C(/C(=C(/OC)C(C)C)C(=O)O[C@H]7c7ccoc7)[C@@]6(O5)[C@H](OC)[C@@]3(OC)C2OC(C)=O)[C@]14C (stereo partly drawn) showed an inhibition [1] of -3.86% and a luciferase signal [2] of 20 AU.

With COC(=O)CCCOc1ccc(Cl)cc1Cl the inhibition [1] was -8.02% and the luciferase signal [2] was 60 AU.

COc1cc(OC)c2c(=O)c(-c3ccccc3)coc2c1 showed an inhibition [1] of 10.4% and a luciferase signal [2] of 68 AU.

CC(C)CCC[C@@H](C)[C@H]1CC[C@H]2[C@@H]3C[C@@H](O)[C@@]4(O)C[C@@H](O)CC[C@]4(C)[C@H]3CC[C@]12C showed an inhibition [1] of -2.71% and a luciferase signal [2] of 88 AU.

C[C@@H]1CC[C@H]2[C@](C)(CO)[C@@H](O)CC[C@]2(C)[C@@]12CC[C@@](CO)(CCO)O2 gave an inhibition [1] of -5.82% and a luciferase signal [2] of 48 AU.

Molecule O=C1C=C(O)c2ccccc2C1=O has an inhibition [1] of 5.16% and a luciferase signal [2] of 44 AU.

In the case of COc1ccc(-c2cc(=O)c3cc(OC)ccc3o2)cc1, the inhibition [1] is reported as -2.36% and the luciferase signal [2] is reported as 40 AU.

Work on CC(=O)OC1CC2C(C)(C)C(=O)CCC2(C)C2CCC3(C)C(c4ccoc4)OC(=O)C4OC43C12C (stereo not drawn) yielded an inhibition [1] of 11.7% and a luciferase signal [2] of 20 AU.

For C[C@H](CCC(=O)O)[C@H]1CC[C@H]2[C@@H]3[C@H](O)C[C@@H]4C[C@H](O)CC[C@]4(C)[C@H]3C[C@H](O)[C@]12C, the inhibition [1] was -7.09% and the luciferase signal [2] was 28 AU.

CCC(=O)O[C@H]1CC[C@H]2[C@@H]3CCc4cc(O)ccc4[C@H]3CC[C@]12C gave an inhibition [1] of -10.1% and a luciferase signal [2] of 24 AU.

C=C1C(=O)OC2CC1C(OC(C)=O)C/C(C)=C/CC/C(C)=C\CCC2(C)O (stereo not drawn) was tested, and the inhibition [1] was 10.9% and the luciferase signal [2] was 16 AU.

In the case of COc1ccc2ccc(=O)oc2c1, the inhibition [1] is reported as 6.96% and the luciferase signal [2] is reported as 44 AU.

CC(=O)OCC1(O)CC23CCC4c5ccoc5CCC4(C)C2CCC1C3 (stereo not drawn) showed an inhibition [1] of 4.27% and a luciferase signal [2] of 24 AU.

For CC(=O)OC1CCC2(O)CC1(C)CCC1C2CC1(C)C (stereo not drawn), the inhibition [1] was 15.6% and the luciferase signal [2] was 36 AU.

COC(=O)c1c(C)cc(OC)cc1O showed an inhibition [1] of -8.1% and a luciferase signal [2] of 32 AU.

In the case of O=C(O)C1CC([C@@H]2CCCCN2)CN2CCCCC12 (stereo partly drawn), the inhibition [1] is reported as 18.1% and the luciferase signal [2] is reported as 220 AU (active).

With CC(C)=CCC/C(C)=C\CO the inhibition [1] was 6.7% and the luciferase signal [2] was 60 AU.

In the case of COc1ccc(C2CC(=O)c3ccc(OC)cc3O2)cc1 (stereo not drawn), the inhibition [1] is reported as 21.7% (active) and the luciferase signal [2] is reported as 84 AU.

Work on COC1=C(O)c2cc3oc(C(C)=O)c(O)c3c(O)c2C(=O)C1=O yielded an inhibition [1] of 1.87% and a luciferase signal [2] of 52 AU.

Molecule COc1cccc(/C=C/C(=O)O)c1C(C)C has an inhibition [1] of 0.939% and a luciferase signal [2] of 24 AU.

With CC(=O)O[C@H]1CC[C@@]2(C)C(=CC=C3[C@@H]4CC[C@H]([C@H](C)/C=C/[C@H](C)C(C)C)[C@@]4(C)CC[C@@H]32)C1 the inhibition [1] was 14.6% and the luciferase signal [2] was 72 AU.

C[C@@H]1CC[C@H]2C(C)(C)[C@H]3C[C@@]12CC[C@@]3(C)O gave an inhibition [1] of 1.71% and a luciferase signal [2] of 28 AU.

In the case of CC(C)=CCc1c2c(c(O)c3c(=O)c(O)c(-c4ccccc4)oc13)C=CC(C)(C)O2, the inhibition [1] is reported as -4.34% and the luciferase signal [2] is reported as 64 AU.

With CC(=O)O[C@H]1CC[C@@]2(C)C(=CC(=O)[C@H]3[C@@H]4CC[C@H]([C@H](C)CCCC(C)C)[C@@]4(C)CC[C@@H]32)C1 the inhibition [1] was -8.76% and the luciferase signal [2] was 76 AU.

Work on COc1ccc(C(C)=O)c(OC)c1 yielded an inhibition [1] of -3.95% and a luciferase signal [2] of 76 AU.

COC1[C@H](O)[C@@H](O)C(O)[C@H](O)[C@H]1O (stereo partly drawn) was tested, and the inhibition [1] was -7.09% and the luciferase signal [2] was 136 AU.

For COC(=O)C(O)c1ccccc1 (stereo not drawn), the inhibition [1] was 1.31% and the luciferase signal [2] was 28 AU.

In the case of CC(C)C1=CC2=CC[C@@H]3[C@](C)(CCC[C@@]3(C)C(=O)O)[C@H]2CC1, the inhibition [1] is reported as -6.38% and the luciferase signal [2] is reported as 44 AU.

C=C1C2CCC3(C)C(c4ccoc4)OC(=O)CC13OC1CC(OC(C)=O)C(C)(C)C(CC(=O)OC)C12C (stereo not drawn) was tested, and the inhibition [1] was 5.49% and the luciferase signal [2] was 56 AU.

CC1(O)CC2C(CC1O)C2(C)C (stereo not drawn) showed an inhibition [1] of 13.8% and a luciferase signal [2] of 60 AU.

O=C(O)CN(CC(=O)O)Cc1cc2c(cc1O)Oc1cc(O)c(CN(CC(=O)O)CC(=O)O)cc1C21OC(=O)c2ccccc21 was tested, and the inhibition [1] was -1.59% and the luciferase signal [2] was 140 AU.

Molecule COC(=O)[C@@H]1OC(=O)C2OC23[C@@]1(C)CCC1[C@]2(C)C(C[C@H](O)[C@]13C)C(C)(C)[C@H](OC(C)=O)C[C@@H]2OC(C)=O (stereo partly drawn) has an inhibition [1] of -8.14% and a luciferase signal [2] of 24 AU.

Molecule C[C@@H]1O[C@@H](O[C@H]2[C@H](O[C@H]3CC[C@@]4(C)[C@@H](CC[C@]5(C)[C@@H]4CC=C4[C@@H]6CC(C)(C)CC[C@]6(C(=O)O)CC[C@]45C)[C@]3(C)CO)OC[C@H](O)[C@@H]2O)[C@H](O)[C@H](O)[C@H]1O has an inhibition [1] of 10.9% and a luciferase signal [2] of 40 AU.

In the case of CC1(C)C[C@@H]2C(=O)CC[C@H]3O[C@]3(C)CC[C@H]21, the inhibition [1] is reported as 14.4% and the luciferase signal [2] is reported as 44 AU.

With CC(=O)O[C@H]1CC[C@@]2(C)[C@H](CC[C@@H]3[C@@H]2CC[C@]2(C)[C@@H]4[C@H](C[C@@H]32)O[C@]2(CC[C@@H](C)CO2)[C@H]4C)C1 the inhibition [1] was 13.5% and the luciferase signal [2] was 44 AU.

Work on N[C@@H](CSCSC[C@H](N)C(=O)O)C(=O)O yielded an inhibition [1] of 6.1% and a luciferase signal [2] of 300 AU.

In the case of CC1C2[C@]3(CC[C@H]1C)CCC1(C)[C@@]2(C=CC2[C@@]4(C)CC[C@H](O)C(C)(C)C4CC[C@]21C)OC3=O (stereo partly drawn), the inhibition [1] is reported as 5.53% and the luciferase signal [2] is reported as 56 AU.

With C[C@@H]([C@H]1OC(C)(C)[C@@H](O)[C@H]1O)[C@@H]1CC[C@]2(C)C3=CC[C@H]4C(C)(C)C(=O)CC[C@]4(C)[C@H]3CC[C@@]12C the inhibition [1] was 4.2% and the luciferase signal [2] was 44 AU.

C[C@H]1[C@H](C)CC[C@]2(CO)CC[C@]3(C)C(=CC[C@@H]4[C@@]5(C)CC[C@H](O)C(C)(C)[C@@H]5CC[C@]43C)[C@H]12 was tested, and the inhibition [1] was -50.4% and the luciferase signal [2] was 52 AU.

CCCCCC/C=C\CCCCCCCc1cccc(O)c1C(=O)O gave an inhibition [1] of 0.888% and a luciferase signal [2] of 76 AU.

CC1=C[C@@H]2[C@@H](CC1)[C@](C)(O)CC[C@H]2C(C)C showed an inhibition [1] of 9.65% and a luciferase signal [2] of 48 AU.

COC(=O)C[C@H]1C2(C)CC34OC5(C)O[C@@]6([C@H](OC(C)=O)C(OC(C)=O)[C@]7(C)C(/C(=C(/O)C(C)C)C(=O)O[C@H]7c7ccoc7)[C@@]6(O5)[C@H](OC(C)=O)[C@@]3(O)C2OC(=O)C(C)C)[C@]14C (stereo partly drawn) showed an inhibition [1] of -3.02% and a luciferase signal [2] of 24 AU.
